Data published in PubChem BioAssay (NCATS).
Records with an inconclusive call do not appear. Calls of active or inactive are those of the source. Calls follow the shape of the dose curve; as a rule, active = well fitted curve in the direction sought with a large enough effect; inconclusive = small, poorly fitted or top-dose-only effect, or another doubt; inactive = no such curve, though single readings can be large; an effect the other way counts as inactive or inconclusive.

Columns and labels:
[1] = molecular target: Glutathione peroxidase 1 (Homo sapiens) (UniProt P07203); test: Primary qHTS Assay for Inhibitors of Recombinant Selenoprotein Glutathione Peroxidase 1 (GPX1) (AID 1845191); also: nearly all actives have a fitted effect of over 65% in size; also: potency is read from the fitted curve at half-maximal effect; as to activity, negative = inhibition: % is scaled to controls: 0 for no effect and ±100 for the full control effect
Outline: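 10 nM GPX1 + cpd, 30 min RT; start w/ 1 mM GSH, 0.5 mM cumene hydroperoxide, 0.5 mM NADPH, 100 nM GR, 0.01% BSA; buffer 50 mM Tris-HCl pH 7.5, 2 mM EDTA, 150 mM NaCl; Fl 340/450, 0 & 15 min.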

[2] = molecular target: Phospholipid hydroperoxide glutathione peroxidase GPX4 (Homo sapiens) (UniProt P36969); test: Primary qHTS Assay for Inhibitors of Recombinant Selenoprotein Glutathione Peroxidase 4 (GPX4) (AID 1845192); also: nearly all actives have a fitted effect of over 65% in size; as to activity change, negative = inhibition: series mostly up to about 50 µM; % is scaled to controls: 0 for no effect and ±100 for the full control effect
Outline: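 NADPH consumption, followed by fluorescence at 340/450 nm between 0 and 15 min, reports GPX4 activity via coupled glutathione reductase (100 nM). Enzyme 200 nM was pre-exposed to compound 30 min; 0.5 mM cumene hydroperoxide and 1 mM GSH served as substrates.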

[3] = molecular target: Luciferin 4-monooxygenase (Photinus pyralis) (UniProt P08659); test: Primary firefly luciferase (FLuc) qHTS assay for identification of artifact compounds. (AID 1845220); also: nearly all actives have a fitted effect of over 60% in size;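 as to activity change, negative = inhibition: series mostly up to about 54 µM; plate controls were DMSO vehicle for no effect and no enzyme for full effect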
Outline: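 Compounds sat 15 min at room temperature with 10 uM luciferin and 10 uM ATP (pH 7.6 Tris acetate). Firefly luciferase (10 nM final) was then added, and luminescence was read 5 min later. Data normalized to no-enzyme and DMSO controls were Hill-fitted.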

[4] = Primary fluorescence-based thiol-reactive (MSTI) qHTS assay for identification of artifact compounds. (AID 1845221); also: nearly all actives have a fitted effect of over 65% in size; also: potency is read from the fitted curve at half-maximal effect;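 as to activity change, negative = thiol reactive: series mostly up to about 54 µM; thiol-reactive compounds lower the probe fluorescence signal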
Outline: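 Probe: MSTI 4 uM, PBS pH 7.4, 2% DMSO. Incubation 1 h, RT, light-protected. Readout fluorescence 525/598 nm.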

[5] = system: Nanoluciferase (engineered Oplophorus gracilirostris luciferase); test: Primary Nanoluciferase (NLuc) qHTS assay for identification of artifact compounds. (AID 1845222); also: potency is read from the fitted curve at half-maximal effect;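 as to activity, negative = inhibition: series mostly up to about 54 µM; 0% = DMSO and -100% = no enzyme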
Outline: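 Luminescence from secreted NLuc (filtered, 1:55-diluted S16 cell medium) read 5 min after Nano-Glo substrate; compounds preincubated 15 min, RT. Hill fits of inhibition normalized to DMSO and no-enzyme.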

[6] = Primary redox qHTS assay for identification of artifact compounds. (AID 1845223);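 also: 0% = DMSO and 100% = reference compound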
Outline: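 Amplex Red (25 uM) and HRP (250 mU/mL) in HBSS, with compounds for 15 min, then 250 uM DTT for 30 min, room temperature, dark. Fluorescence 525/598 nm read; normalized to DMSO and 10 uM DA3003; Hill fit.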

Chain of Glutathione peroxidase 1 (Homo sapiens) (P07203 whole entry, looked up): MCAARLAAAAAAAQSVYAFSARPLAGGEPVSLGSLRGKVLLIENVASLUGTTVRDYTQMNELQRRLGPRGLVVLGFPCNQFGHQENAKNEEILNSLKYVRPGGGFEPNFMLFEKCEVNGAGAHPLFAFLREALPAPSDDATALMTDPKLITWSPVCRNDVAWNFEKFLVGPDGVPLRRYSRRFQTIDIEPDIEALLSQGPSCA
Chain of Phospholipid hydroperoxide glutathione peroxidase GPX4 (Homo sapiens) (P36969 whole entry, looked up): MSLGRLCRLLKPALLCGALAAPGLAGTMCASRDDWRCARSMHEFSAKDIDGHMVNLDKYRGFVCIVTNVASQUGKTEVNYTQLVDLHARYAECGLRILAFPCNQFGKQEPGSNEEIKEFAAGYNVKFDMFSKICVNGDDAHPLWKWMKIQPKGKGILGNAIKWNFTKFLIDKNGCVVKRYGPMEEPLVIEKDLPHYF

Cc1cccc(N2CCN(C(=O)c3cc(S(=O)(=O)N(C)C)ccc3N3CCCC3)CC2)c1C
inactive: Potency [1] | Potency [2] | Potency [3] | Potency [4] | Potency [5] | Potency [6]

CC(=O)OC[C@]12[C@H](OC(C)=O)[C@H](OC(=O)c3ccccc3)[C@@H]3[C@@H](OC(C)=O)[C@]1(OC3(C)C)[C@H](C)C[C@H](OC(C)=O)[C@@H]2OC(=O)c1ccccc1
inactive: Potency [1] | Potency [2] | Potency [3] | Potency [4] | Potency [5] | Potency [6]

CCC(C)C(=O)O[C@H]1[C@H](O)[C@@]2(COC(C)=O)C(CC1(C)C)C1=CCC3[C@@]4(C)CC[C@H](O[C@@H]5O[C@H](C(=O)O)[C@@H](O)[C@H](O)[C@H]5O)[C@@](C)(CO)C4CC[C@@]3(C)[C@]1(C)C[C@@H]2O (some centres not stated)
inactive: Potency [1] | Potency [2] | outcome [3] inactive [at 11.6 µM] | activity change, negative = thiol reactive [4] 57.8% [at 11.5 µM] | activity, negative = inhibition [5] 3.16% [at 11.6 µM] | redox activity (% of DA3003) [6] 14.3% [at 11.5 µM]

CC1CCC(=O)CC(SCC(O)C(=O)O)CCC(=O)O1 (configuration not stated)
inactive: Potency [1] | Potency [2] | Potency [3] | Potency [4] | Potency [5] | Potency [6]

C=CC(=O)Nc1cccc(Nc2nc(Nc3ccc(NC4CN(CCF)C4)cc3OC)ncc2C(F)(F)F)c1
active: Potency [4] 2.38 µM
inactive: Potency [1] | Potency [2] | Potency [3] | Potency [5] | Potency [6]

CNc1cccc(CCOc2ccc3c(c2)CN(CC(F)(F)F)C(=O)[C@H](CC(=O)O)C3)n1
inactive: Potency [1] | Potency [2] | Potency [3] | Potency [4] | Potency [5] | Potency [6]

CC(=O)O[C@@H]1[C@@H](OC(C)=O)[C@H](C)O[C@@H](O[C@H]2[C@@H]3C=CO[C@@H](O[C@@H]4O[C@H](CO)[C@@H](O)[C@H](O)[C@H]4O)[C@@H]3[C@@]3(CO)O[C@@H]23)[C@@H]1OC(=O)/C=C/c1ccccc1
inactive: Potency [1] | Potency [2] | Potency [3] | Potency [4] | Potency [5] | Potency [6]

Cc1noc(-c2ccc(-c3ccc(CC(=O)O)cc3)cc2)c1NC(=O)O[C@H](C)c1ccccc1Cl
active: Potency [5] 9.53 µM
inactive: Potency [1] | Potency [2] | Potency [3] | Potency [4] | Potency [6]

Cc1nc(C(=O)N2CCC[C@H]2Cc2nnc(-c3ccccc3)o2)c(-c2ccccc2F)s1
inactive: Potency [1] | Potency [2] | Potency [3] | Potency [4] | Potency [5] | Potency [6]

Clc1ccc(Nc2nc3ccccc3c3nc(C4CCCCC4)[nH]c23)cc1Cl
inactive: Potency [1] | Potency [2] | Potency [3] | Potency [4] | Potency [5] | Potency [6]

O=S(=O)(c1ccccc1)N(CC(F)(F)F)c1ccc(C(O)(C(F)(F)F)C(F)(F)F)cc1
inactive: Potency [1] | Potency [2] | Potency [3] | Potency [4] | Potency [5] | Potency [6]

O=C(Nc1ccn(Cc2ccc(O)cc2C(F)(F)F)n1)c1c(F)cccc1F
inactive: Potency [1] | Potency [2] | Potency [3] | Potency [4] | Potency [5] | Potency [6]

CNC(=O)c1cc(Oc2ccc(NC(=O)c3cccc(C(F)(F)F)c3)cc2)ccn1
inactive: Potency [1] | Potency [2] | Potency [3] | Potency [4] | Potency [5] | Potency [6]

Nc1c(S(=O)(=O)c2ccccc2)c2nc3ccccc3nc2n1-c1ccc(F)cc1
active: Potency [1] 20.2 µM
inactive: Potency [2] | Potency [3] | Potency [4] | Potency [5] | Potency [6]

Nc1nc(O)c(C2=C3C(=Nc4ccccc43)C(=O)NCC2)[nH]1
inactive: Potency [1] | Potency [2] | Potency [3] | Potency [4] | Potency [5] | Potency [6]

CC#C[C@@H](CC(=O)O)c1ccc(OCc2ccc(CN3CCC4(C=Cc5ccccc54)CC3)s2)cc1
inactive: Potency [1] | Potency [2] | Potency [3] | Potency [4] | Potency [5] | Potency [6]

C=C1C(=O)O[C@@H]2/C=C(\C)CC/C=C(\C)CC[C@@H]12
inactive: Potency [1] | Potency [2] | Potency [3] | Potency [4] | Potency [5] | Potency [6]

CC(C)c1cc(-c2ccc(F)c3ccccc23)nc(N)n1
inactive: Potency [1] | Potency [2] | Potency [3] | Potency [4] | Potency [5] | Potency [6]

COc1cc(NC(=O)c2cc(C3CC3)on2)c(OC)cc1Cl
inactive: Potency [1] | Potency [2] | Potency [3] | Potency [4] | Potency [5] | Potency [6]

CC(CCC1(O)OC2CC3C4CC=C5CC(O[C@@H]6O[C@H](CO)[C@@H](O[C@@H]7O[C@@H](C)[C@H](O)[C@@H](O)[C@H]7O)[C@H](O)[C@H]6O[C@@H]6O[C@@H](C)[C@H](O)[C@@H](O)[C@H]6O)CCC5(C)C4CCC3(C)C2C1C)CO[C@@H]1O[C@H](CO)[C@@H](O)[C@H](O)[C@H]1O (some centres not stated)
inactive: Potency [1] | Potency [2] | activity change, negative = inhibition [3] -3.06% [at 11.6 µM] | activity change, negative = thiol reactive [4] 218% [at 11.5 µM] | activity, negative = inhibition [5] 2.85% [at 11.6 µM] | redox activity (% of DA3003) [6] 12.7% [at 11.5 µM]

CC(C)CCNC(=O)c1ccc2c(c1)nc(Nc1n[nH]c3ccc(-c4ccccc4OC(F)(F)F)cc13)n2C1CCC(O)CC1 (configuration not stated)
active: Potency [4] 5.32 µM
inactive: Potency [1] | Potency [2] | Potency [3] | Potency [5] | Potency [6]

CC/C=C\CC1C(=O)C=CC1(CCCCC1CCC(=O)O1)OC(C)=O (configuration not stated)
inactive: Potency [1] | Potency [2] | Potency [3] | Potency [4] | Potency [5] | Potency [6]
